Each compound was assayed against Mitogen-activated protein kinase 3 (Homo sapiens) (UniProt P27361). Details: at 1 µM.
Sequence of Mitogen-activated protein kinase 3 (Homo sapiens) (P27361 whole entry): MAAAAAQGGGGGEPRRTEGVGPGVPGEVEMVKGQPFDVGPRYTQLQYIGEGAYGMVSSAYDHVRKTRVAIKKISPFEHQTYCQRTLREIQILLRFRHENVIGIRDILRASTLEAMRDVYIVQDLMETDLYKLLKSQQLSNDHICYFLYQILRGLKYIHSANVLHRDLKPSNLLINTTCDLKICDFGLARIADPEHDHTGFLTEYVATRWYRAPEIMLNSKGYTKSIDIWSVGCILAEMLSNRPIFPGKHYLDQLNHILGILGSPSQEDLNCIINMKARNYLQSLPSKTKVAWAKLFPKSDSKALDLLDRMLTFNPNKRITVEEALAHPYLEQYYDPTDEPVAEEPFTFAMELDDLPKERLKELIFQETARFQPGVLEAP
NC(=O)c1ccc2[nH]c(-c3ccc(Oc4ccc(Cl)cc4)cc3)nc2c1 showed a residual activity of 99%.
Compound Nc1nc(Nc2ccc(S(N)(=O)=O)cc2)nn1C(=S)Nc1c(F)cccc1F has a residual activity of 29%.
Work on CC[n+]1c(/C=C/N(C)c2ccccc2)n(-c2ccccc2)c2ccc(-c3nc4ccccc4s3)cc21 yielded a residual activity of 111%.
Work on COc1cc2ncnc(Nc3ccc(O)c(Br)c3)c2cc1OC yielded a residual activity of 68%.
For Cc1cccc(-c2[nH]c(C(C)(C)C)nc2-c2ccc3c(c2)OCO3)n1, the residual activity was 90%.
Nc1ccc2ncnc(NCCc3ccc(Oc4ccccc4)cc3)c2c1 showed a residual activity of 122%.
In the case of Cc1cncc2cccc(S(=O)(=O)N3CCCN(C(=O)CN)C[C@H]3C)c12, the residual activity is reported as 79%.
In the case of Ic1cccc(CSc2nnc(-c3ccncc3)o2)c1, the residual activity is reported as 82%.
Work on CC(=O)c1ccc(N2CCOCC2)cc1O yielded a residual activity of 91%.
For COc1cc2ncnc(Nc3ccc(NC(=O)c4ccccc4)cc3)c2cc1OC, the residual activity was 88%.
For CO[C@@H]1[C@H](N(C)C(=O)c2ccccc2)C[C@H]2O[C@]1(C)n1c3ccccc3c3c4c(c5c6ccccc6n2c5c31)C(=O)NC4, the residual activity was 75%.

The compounds below were run against Mitogen-activated protein kinase 3 (Homo sapiens) (UniProt P27361). Details: at 10 µM.
COc1cc2ncnc(Nc3ccc(Oc4ccccc4)cc3)c2cc1OC gave a residual activity of 113%.
In the case of Oc1c2ccccc2c2c3c(cccc13)N=N2, the residual activity is reported as 72%.
For Cc1nc2cc3nc(-c4cccs4)cnc3cc2n1C, the residual activity was 95%.
Work on Cn1nc2c3c(cccc31)C(=O)c1ccccc1-2 yielded a residual activity of 96%.
Compound CO[C@H]1[C@@H](OC)C[C@H](C)[C@@H](OC)C2=CC(=O)C=C(NC(=O)/C(C)=C/C=C/[C@H](OC)[C@@H](OC(N)=O)/C(C)=C/[C@@H]1C)C2=O has a residual activity of 89%.
COc1ccc(CNc2nc(N(CCO)CCO)nc3c2ncn3C(C)C)cc1 was tested, and the residual activity was 87%.
Compound O=[N+]([O-])c1ccc(-c2nc(-c3ccc(F)cc3)c(-c3ccncc3)[nH]2)cc1 has a residual activity of 72%.
COc1ccc(S(=O)(=O)N(CCO)c2ccccc2CN(C)C/C=C/c2ccc(Cl)cc2)cc1 was tested, and the residual activity was 70%.
In the case of c1ccc(-c2n[nH]c3c2oc2ccccc23)cc1, the residual activity is reported as 80%.
With N#Cc1cnc2cnc(NCc3cccnc3)cc2c1Nc1ccc(F)c(Cl)c1 the residual activity was 75%.
CCN(CC)C(=O)c1ccc(Nc2nc(OCC3CCCCC3)c3nc[nH]c3n2)cc1 was tested, and the residual activity was 29%.
In the case of N#CCCc1ccc2c(c1)-c1[nH]c3ccc([N+](=O)[O-])cc3c1CC(=O)N2, the residual activity is reported as 34%.
In the case of C[C@@H](N)[C@H]1CC[C@H](C(=O)Nc2ccncc2)CC1, the residual activity is reported as 109%.
O=C(Nc1cccc(Nc2nccc(Nc3cccc(C(F)(F)F)c3)n2)c1)C1CC1 showed a residual activity of 91%.
In the case of O=c1c2ccccc2[nH]c(=S)n1CCN1CCC(=C(c2ccc(F)cc2)c2ccc(F)cc2)CC1, the residual activity is reported as 61%.
Work on Oc1ccc(-c2nc(-c3ccc(F)cc3)c(-c3ccncc3)[nH]2)cc1 yielded a residual activity of 93%.
Compound O=C1NC(=O)c2cc(Nc3ccc(F)cc3)c(Nc3ccc(F)cc3)cc21 has a residual activity of 57%.
In the case of CN(C)c1ccc(/C=C2\C(=O)Nc3ccccc32)cc1, the residual activity is reported as 69%.
For NC(=O)c1ccc2[nH]c(-c3ccc(Oc4ccc(Cl)cc4)cc3)nc2c1, the residual activity was 99%.
Nc1nc(Nc2ccc(S(N)(=O)=O)cc2)nn1C(=S)Nc1c(F)cccc1F gave a residual activity of 3%.
CC[n+]1c(/C=C/N(C)c2ccccc2)n(-c2ccccc2)c2ccc(-c3nc4ccccc4s3)cc21 showed a residual activity of 96%.
In the case of COc1cc2ncnc(Nc3ccc(O)c(Br)c3)c2cc1OC, the residual activity is reported as 45%.
Cc1cccc(-c2[nH]c(C(C)(C)C)nc2-c2ccc3c(c2)OCO3)n1 gave a residual activity of 94%.
With Nc1ccc2ncnc(NCCc3ccc(Oc4ccccc4)cc3)c2c1 the residual activity was 74%.
Compound Cc1cncc2cccc(S(=O)(=O)N3CCCN(C(=O)CN)C[C@H]3C)c12 has a residual activity of 86%.
With Ic1cccc(CSc2nnc(-c3ccncc3)o2)c1 the residual activity was 82%.
For CC(=O)c1ccc(N2CCOCC2)cc1O, the residual activity was 89%.
With COc1cc2ncnc(Nc3ccc(NC(=O)c4ccccc4)cc3)c2cc1OC the residual activity was 83%.

The compounds below were run against Mitogen-activated protein kinase 1 (Homo sapiens) (UniProt P28482). Details: at 1 µM.
Sequence of Mitogen-activated protein kinase 1 (Homo sapiens) (P28482 whole entry): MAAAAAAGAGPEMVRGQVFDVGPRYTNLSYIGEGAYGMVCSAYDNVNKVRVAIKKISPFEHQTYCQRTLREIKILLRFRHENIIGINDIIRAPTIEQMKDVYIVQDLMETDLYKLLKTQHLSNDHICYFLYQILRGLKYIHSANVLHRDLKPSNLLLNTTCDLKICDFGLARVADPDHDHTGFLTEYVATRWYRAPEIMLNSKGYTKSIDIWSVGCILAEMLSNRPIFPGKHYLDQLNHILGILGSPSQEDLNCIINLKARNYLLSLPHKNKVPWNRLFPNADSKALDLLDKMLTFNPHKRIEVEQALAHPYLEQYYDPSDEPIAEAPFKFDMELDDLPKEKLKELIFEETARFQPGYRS
COc1cc2ncnc(Nc3ccc(Oc4ccccc4)cc3)c2cc1OC gave a residual activity of 96%.
For Oc1c2ccccc2c2c3c(cccc13)N=N2, the residual activity was 88%.
Cc1nc2cc3nc(-c4cccs4)cnc3cc2n1C showed a residual activity of 100%.
CO[C@H]1[C@@H](OC)C[C@H](C)[C@@H](OC)C2=CC(=O)C=C(NC(=O)/C(C)=C/C=C/[C@H](OC)[C@@H](OC(N)=O)/C(C)=C/[C@@H]1C)C2=O was tested, and the residual activity was 105%.
COc1ccc(CNc2nc(N(CCO)CCO)nc3c2ncn3C(C)C)cc1 was tested, and the residual activity was 123%.
Work on O=C1Nc2ccc(Br)cc2/C1=C\c1cc2c([nH]1)CCCC2 yielded a residual activity of 104%.
For O=[N+]([O-])c1ccc(-c2nc(-c3ccc(F)cc3)c(-c3ccncc3)[nH]2)cc1, the residual activity was 113%.
In the case of COc1ccc(S(=O)(=O)N(CCO)c2ccccc2CN(C)C/C=C/c2ccc(Cl)cc2)cc1, the residual activity is reported as 111%.
In the case of CCN(CC)C(=O)c1ccc(Nc2nc(OCC3CCCCC3)c3nc[nH]c3n2)cc1, the residual activity is reported as 99%.
Work on C[C@@H](N)[C@H]1CC[C@H](C(=O)Nc2ccncc2)CC1 yielded a residual activity of 102%.
Work on O=C1Nc2ccccc2/C1=C1/Nc2ccccc2/C1=N\OCCC(O)CO (configuration not stated) yielded a residual activity of 108%.
With Cc1cc(Nc2nc(-c3ccccc3)nc3ccccc23)n[nH]1 the residual activity was 106%.
O=C(Nc1cccc(Nc2nccc(Nc3cccc(C(F)(F)F)c3)n2)c1)C1CC1 gave a residual activity of 89%.
O=c1c2ccccc2[nH]c(=S)n1CCN1CCC(=C(c2ccc(F)cc2)c2ccc(F)cc2)CC1 was tested, and the residual activity was 103%.
Oc1ccc(-c2nc(-c3ccc(F)cc3)c(-c3ccncc3)[nH]2)cc1 gave a residual activity of 113%.
Compound O=C1NC(=O)c2cc(Nc3ccc(F)cc3)c(Nc3ccc(F)cc3)cc21 has a residual activity of 103%.
With CN(C)c1ccc(/C=C2\C(=O)Nc3ccccc32)cc1 the residual activity was 107%.
Compound NC(=O)c1ccc2[nH]c(-c3ccc(Oc4ccc(Cl)cc4)cc3)nc2c1 has a residual activity of 102%.
Nc1nc(Nc2ccc(S(N)(=O)=O)cc2)nn1C(=S)Nc1c(F)cccc1F was tested, and the residual activity was 49%.
CC[n+]1c(/C=C/N(C)c2ccccc2)n(-c2ccccc2)c2ccc(-c3nc4ccccc4s3)cc21 was tested, and the residual activity was 105%.
COc1cc2ncnc(Nc3ccc(O)c(Br)c3)c2cc1OC was tested, and the residual activity was 98%.
Cc1cccc(-c2[nH]c(C(C)(C)C)nc2-c2ccc3c(c2)OCO3)n1 showed a residual activity of 105%.
Nc1ccc2ncnc(NCCc3ccc(Oc4ccccc4)cc3)c2c1 showed a residual activity of 104%.
In the case of N#CC(C#N)=C(N)/C(C#N)=C/c1ccc(O)cc1, the residual activity is reported as 118%.
For Ic1cccc(CSc2nnc(-c3ccncc3)o2)c1, the residual activity was 111%.
COc1cc2ncnc(Nc3ccc(NC(=O)c4ccccc4)cc3)c2cc1OC gave a residual activity of 103%.
With CO[C@@H]1[C@H](N(C)C(=O)c2ccccc2)C[C@H]2O[C@]1(C)n1c3ccccc3c3c4c(c5c6ccccc6n2c5c31)C(=O)NC4 the residual activity was 101%.
For Nc1cccc(-c2cc3c(Oc4cccc(O)c4)ncnc3[nH]2)c1, the residual activity was 120%.

Source: ChEMBL document CHEMBL2218924, “A broad activity screen in support of a chemogenomic map for kinase signalling research and drug discovery” (Biochem J, 2013)
